MEKK2 mut-MEK5 – signal of MEK5 binding to mutant human MEKK2 PB1 domain; bead flow cytometry, Alexa488-MEK5 binding to MEKK2 mutant; percent response, % at 10 µM; hit rate 0.35% among 290,000; in the data active = percent response above about 24%, passing the limit was not always enough
MEKK3 PB1 HTS – MEKK3-MEK5 PB1 interaction, increase or decrease; Q99759; bead-based flow cytometry, Alexa488-MEK5 binding to MEKK3; actives lie on both sides; 0 = blocked by unlabeled MEK5, 100 = vehicle; binding response (% of control), % at 10 µM; hit rate 1.4% among 290,000;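 active = binding response more than 3 SD above or below the average of its plate-row segment, actives on both sides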;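 note: Alexa488 bead fluorescence after subtracting the streptavidin-only scavenger bead signal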
Target sequence (Q99759 whole entry, looked up): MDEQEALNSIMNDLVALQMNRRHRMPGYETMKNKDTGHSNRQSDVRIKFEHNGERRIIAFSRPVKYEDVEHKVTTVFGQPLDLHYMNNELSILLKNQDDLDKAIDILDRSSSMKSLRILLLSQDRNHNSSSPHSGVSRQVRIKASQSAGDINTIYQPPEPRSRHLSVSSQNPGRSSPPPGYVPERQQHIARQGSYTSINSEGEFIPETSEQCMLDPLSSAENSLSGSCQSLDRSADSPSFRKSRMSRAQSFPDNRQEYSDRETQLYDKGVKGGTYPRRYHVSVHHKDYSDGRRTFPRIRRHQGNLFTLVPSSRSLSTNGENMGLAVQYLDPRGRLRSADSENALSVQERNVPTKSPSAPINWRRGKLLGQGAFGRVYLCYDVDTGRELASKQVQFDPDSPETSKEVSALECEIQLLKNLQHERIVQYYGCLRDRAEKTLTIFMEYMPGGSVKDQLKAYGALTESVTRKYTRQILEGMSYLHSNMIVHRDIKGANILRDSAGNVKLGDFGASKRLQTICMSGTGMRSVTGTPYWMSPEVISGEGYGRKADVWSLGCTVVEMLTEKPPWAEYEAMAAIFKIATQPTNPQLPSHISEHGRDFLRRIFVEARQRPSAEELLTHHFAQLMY
GRK2 inh – inhibitors of human GRK2 displacing RNA aptamer; hit rate 0.59% among 330,000; inhibition of aptamer binding, % at 10 µM; bead flow cytometry, FAM-aptamer displacement from GRK2; P25098;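 active = inhibition of aptamer binding above 40%, roughly 3 SD of noise, on plates passing a quality check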;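 note: median bead fluorescence of bound FAM aptamer so fluorescent compounds give negative values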
MEKK2wt PB1 HTS – raises or lowers MEK5 binding to wildtype human MEKK2 PB1 domain | Q9Y2U5 | bead flow cytometry, Alexa488-MEK5 binding to MEKK2 WT; actives lie on both sides | binding response (% of control), % at 10 µM | hit rate 1.1% among 290,000 | AID 1531; in the data active = binding response below about 67% or above about 130%
* hit, by the source's call; · = no result given; [ ] = another dose, or the depositor's remark. An excerpt weighted towards active compounds, which were near 2.5% of everything screened.

SMILES	MEKK2 mut-MEK5	MEKK3 PB1 HTS	GRK2 inh	MEKK2wt PB1 HTS
COc1ccc(-c2cnnc(N/N=C/c3ccc(O)c(O)c3)n2)cc1	0	97	2	102
Cc1ccc(NC(=S)N(CCCN2CCCC2)Cc2cccn2Cc2ccc(Cl)cc2)cc1Cl	25	112	0	317*
Cc1csc2c(N3CCN(C(=O)NC(C)(C)C)CC3)ncnc12	12	114	2	109
CC(C)N1CCC2(CC1)C(C#N)=C(N)NC(S)=C2C#N	0	98	58*	100
COc1ccc(NC(=O)CCNC(=O)c2ccco2)cc1OC	1	101	1	99
Cc1cc(C)nc(NC(=O)c2ccc([N+](=O)[O-])c(C)c2)n1	3	105	0	101
CC(C)CN1C(=O)/C(=C/c2c(N3CCc4ccccc4C3)nc3ccccn3c2=O)SC1=S	77*	22*[inhibitor]	·	·
Cc1cccc(NC(=O)CNC(=O)c2cccc(-n3cccc3)c2)c1C	·	·	50*	·
O=C(O)Cc1ccc(NC(=O)C2CC=CCC2C(=O)O)cc1 (stereo not drawn)	-3	102	44*	98
O=C(NCC1CCN(Cc2ccc(Cl)cc2)CC1)C1CCCN(c2ncnc3c2nc2n3CCCCC2)C1 (stereo not drawn)	25*	107	0	132
COc1ccc(-c2nc(-c3ccc(NC(=O)c4ccc(Br)o4)cc3)no2)cc1OC	-2	101	0	99
CCOC(=O)c1ccc(S(=O)(=O)NNC(=O)COc2ccc(C)cc2)cc1	-1	89	92*	97
NC(=O)N/N=C/c1ccc([N+](=O)[O-])o1	·	·	5	·
CC(=O)N1c2ccc(S(=O)(=O)N3CCC(C(=O)Nc4cccc(Cl)c4)CC3)cc2CC1C (stereo not drawn)	1	97	85*	101
Cc1ccc(N=Cc2cc(Cc3ccccc3Cl)cc([N+](=O)[O-])c2O)c(O)c1	-15	95	7	67
c1csc(-c2nc3c4ccccc4c4ccccc4c3[nH]2)c1	8	109	0	116
N=c1n(CCN2CCOCC2)c2ccccc2n1CC(=O)c1ccc(Cl)c(Cl)c1	0	102	0	113
CC(=O)OC1CC(C)(C)N(OC(=O)c2ccccc2)C(C)(C)C1	1	103	3	108
CC(=O)NN1C(=O)/C(=C\c2ccc(O)cc2)SC1=S	-8	95	79*	78
Cc1cc(/C=C\c2ccc3cc(N(C)C)ccc3[n+]2C)c(C)n1-c1ccccc1	·	·	71*	·
CN1CCN(C(=O)c2ccc3c(c2)N(C)C(=O)/C(=C/c2cccc(Cl)c2)S3)CC1	17	104	1	137*
Cc1cc(Br)cc2cn[nH]c12	-28	79	0	40*
Cc1ccc(-c2noc(CN3CCN(C(c4ccccc4)c4ccccc4)CC3)n2)cc1	11	104	0	114
COc1cccc(OC)c1C(=O)Nc1cccc(-c2ccc(N3CCOCC3)nn2)c1	·	·	0	·
Cc1nc(NC2=NCN(C3CCCCC3C)CN2)nc2ccccc12 (stereo not drawn)	11	102	·	139*
SMILES	MEKK2 mut-MEK5	MEKK3 PB1 HTS	GRK2 inh	MEKK2wt PB1 HTS
Cc1cc(C(F)(F)F)nc(SCC(=O)Nc2ccccc2)n1	0	101	0	102
Cc1noc(/C=C/N(C)C)c1S(=O)(=O)N1CCCC(C(=O)NCc2ccc(Cl)cc2)C1 (stereo not drawn)	6	105	2	105
CC1CCCN(C(=O)C(C)Nc2cc(Cl)ccc2N2CCOCC2)C1 (stereo not drawn)	1	92	14	94
COc1ccccc1NC(=O)CSc1nnnn1-c1ccc2c(c1)OCO2	·	·	2	·
Cc1ccc(Nc2nnc(SCC(=O)N(C)C3CCS(=O)(=O)C3)s2)cc1 (stereo not drawn)	-9	93	2	90
CC(=O)c1cc(-c2ccccc2)n(CCC(=O)NC2CCCCCCC2)c1C	-1	106	0	105
COc1ccc(C(=O)Nc2ccc(-c3nnn(CC(=O)N4CCN(C(=O)c5ccco5)CC4)n3)cc2)cc1	-3	102	0	101
O=C(NC1CCCCC1)N(C1=NCCCCC1)c1ccc(Br)cc1	4	106	2	15*
COc1ccc2c(Cl)c(C(=O)N/N=C/c3c(C)[nH]c4ccccc34)sc2c1	22	96	0	48*[inhibitor]
CC1CCN(C(=O)COC(=O)/C=C/c2ccco2)CC1	·	·	51*	·
O=C(COc1ccc2ccccc2c1Br)N1CCCCC1	2	101	87*	101
CCN(CC)CCCNc1ccc(-c2nnc(-c3ccc(OCC(C)C)cc3)o2)cn1	36*	106	0	165*
Cc1ccc(N(CC(=O)Nc2ccccc2C(=O)NCc2ccco2)S(=O)(=O)c2ccccc2)cc1C	29*	99	0	119
CCOc1ccc(NCc2cccn2-c2nnc(N3CCC(C(=O)NCCCN4C(C)CCCC4C)CC3)s2)cc1 (stereo not drawn)	25*	107	0	152*
Cc1nc(C(F)(F)F)ccc1C(=O)Nc1ccccc1N1CCOCC1	5	106	6	108
COc1cc2cc(CN(Cc3cccs3)C(=S)Nc3ccccc3)c(=O)[nH]c2cc1OC	1	104	10	103
Cc1ccc(-c2nc(N3CCN(C)CC3)c3ccccc3n2)cc1	9	106	0	125
Cc1ccc(C2Nc3ccccc3NC3=C2C(=O)OC(C)C3)cc1 (stereo not drawn)	-1	108	0	100
CN(c1ccccc1)S(=O)(=O)c1cccc(C(=O)OCC(=O)Nc2ccc3[nH]c(=O)[nH]c3c2)c1	·	·	0	·
c1ccc2oc(NC3=NCN(C4CCCCC4)CN3)nc2c1	4	98	4	93
CN(CC1CCCN(CCc2cccc(C(F)(F)F)c2)C1)C(=O)c1cc2ccccc2o1 (stereo not drawn)	24*	103	·	131
CCCN1CCc2c(sc(NC(=S)NC(=O)c3ccccc3)c2C#N)C1	8	95	0	0.0*
CCN(CC)c1ccc(/C=C(\C#N)c2nc(-c3cccs3)c(NC(C)=O)s2)cc1	517*	104	·	290*
C#CCOCCOCCOCCNc1nc(N2CCN(C(=O)[C@H](CCCCN)n3cc(C(N)COC(=O)C(F)(F)F)nn3)CC2)nc(N2CCN(C(=O)[C@H](CCCCN)n3cc(C(N)CC(C)C)nn3)CC2)n1 (stereo partly drawn)	21	101	·	150*
Cc1ccc(NC(=O)N2CCC(C(=O)NCCC3=CCCCC3)CC2)cc1	-4	98	0	97
COc1ccc(Nc2nc(-c3ccccc3)nc3ccccc23)cc1	7	108	1	118
Cc1ccc(NC(=O)c2c(-c3ccccc3)noc2C)nc1	-2	93	0	89
O=C(CN1CCN(c2ccc(O)cc2)CC1)Nc1cc([N+](=O)[O-])ccc1Cl	19	96	0	15*
O=C(NCc1ccncc1)C1CCN(S(=O)(=O)Cc2ccccc2)CC1	0	100	0	101
CCNc1nc(-c2cc(C)n(Cc3ccco3)c2C)cs1	-29	79	0	-21*
